From PubChem BioAssay (NCATS)
Inconclusive results are not listed. Calls of active or inactive are those of the source. Calls come from the whole dose curve; as a rule, active = well fitted curve in the direction sought with a large enough effect; inconclusive = small, poorly fitted or top-dose-only effect, or another doubt; inactive = no such curve, though single readings can be large; an effect the other way counts as inactive or inconclusive. Where a SMILES comes first, the peptide text is derived from it. [ ]: non-standard residue; d: D form. PhLac = O=C(O)[CH](O)Cc1ccccc1; NMeV = CN[CH](C(=O)O)C(C)C

How the values were obtained:
[1] = biological target: Glutathione peroxidase 1 (Homo sapiens) (UniProt P07203); assay: Primary qHTS Assay for Inhibitors of Recombinant Selenoprotein Glutathione Peroxidase 1 (GPX1) (AID 1845191); settings: recombinant GPX1, GR-coupled NADPH fluorescence, 15 min; series mostly up to 48.8 µM; note: nearly all actives have a fitted effect of over 65% in size; for activity, negative = inhibition: % is set by controls: 0 for no effect and ±100 for the full control effect
Outline: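 Recombinant GPX1 (10 nM final) was preincubated with compound for 30 min at room temperature, then reacted with 1 mM GSH, 0.5 mM CHP, 0.5 mM NADPH and 100 nM glutathione reductase; NADPH fluorescence (340/450 nm) was read at 0 and 15 min.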

[2] = biological target: Phospholipid hydroperoxide glutathione peroxidase GPX4 (Homo sapiens) (UniProt P36969); assay: Primary qHTS Assay for Inhibitors of Recombinant Selenoprotein Glutathione Peroxidase 4 (GPX4) (AID 1845192); settings: recombinant GPX4, GR-coupled NADPH fluorescence, 15 min; series mostly up to 50 µM; note: nearly all actives have a fitted effect of over 65% in size; for activity change, negative = inhibition: % is set by controls: 0 for no effect and ±100 for the full control effect
Outline: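 GR-coupled readout: 100 nM GR, 1 mM GSH, 0.5 mM NADPH; NADPH fluorescence (ex 340/em 450 nm) read at t=0 and after 15 min RT. GPX4 200 nM, preincubated 30 min with compound; substrate 0.5 mM CHP.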

[3] = biological target: Luciferin 4-monooxygenase (Photinus pyralis) (UniProt P08659); assay: Primary firefly luciferase (FLuc) qHTS assay for identification of artifact compounds. (AID 1845220); settings: purified firefly luciferase, luminescence, 5 min; series mostly up to 54.1 µM; note: nearly all actives have a fitted effect of over 60% in size;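 for activity change, negative = inhibition: plate controls were DMSO vehicle for no effect and no enzyme for full effect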
Outline: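 In this counter-screen for luciferase artifacts, test compounds met substrate (10 uM each luciferin and ATP) before 10 nM enzyme started the reaction. Light output was measured 5 min later.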

[4] = Primary fluorescence-based thiol-reactive (MSTI) qHTS assay for identification of artifact compounds. (AID 1845221); settings: MSTI thiol-reactivity probe, 1 h; series mostly up to 53.8 µM; note: nearly all actives have a fitted effect of over 65% in size; note: potency is the fitted concentration of half-maximal effect;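 for activity change, negative = thiol reactive: thiol-reactive compounds lower the probe fluorescence signal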
Outline: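 MSTI probe at 4 uM final in 2% DMSO/PBS pH 7.4; compounds, 1 h at room temperature in dark. Fluorescence Ex/Em 525/598 nm, normalised to Acetyl-MSTI and MSTI, fitted to 4-parameter Hill.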

[5] = system: Nanoluciferase (engineered Oplophorus gracilirostris luciferase); assay: Primary Nanoluciferase (NLuc) qHTS assay for identification of artifact compounds. (AID 1845222); settings: NLuc-conditioned medium, Nano-Glo luminescence, 5 min; series mostly up to 54.1 µM;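 note: NLuc secreted into diluted conditioned medium of S16 cells; 0% = DMSO and -100% = no enzyme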
Outline: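 Using secreted nanoluciferase in S16 culture medium (0.22 um filtered, 1:55 dilution), compounds were preincubated 15 min at RT. Signal was generated with Nano-Glo reagent (1:100) over 5 min.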

[6] = Primary redox qHTS assay for identification of artifact compounds. (AID 1845223); settings: Amplex Red/HRP redox cycling with DTT, fluorescence; series mostly up to 53.8 µM;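 note: 0% = DMSO and 100% = reference compound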
Outline: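 Amplex Red (25 uM) and HRP (250 mU/mL) in HBSS, with compounds for 15 min, then 250 uM DTT for 30 min, room temperature, dark. Fluorescence 525/598 nm read; normalized to DMSO and 10 uM DA3003; Hill fit.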

Sequence of Phospholipid hydroperoxide glutathione peroxidase GPX4 (Homo sapiens) (P36969 whole entry, looked up): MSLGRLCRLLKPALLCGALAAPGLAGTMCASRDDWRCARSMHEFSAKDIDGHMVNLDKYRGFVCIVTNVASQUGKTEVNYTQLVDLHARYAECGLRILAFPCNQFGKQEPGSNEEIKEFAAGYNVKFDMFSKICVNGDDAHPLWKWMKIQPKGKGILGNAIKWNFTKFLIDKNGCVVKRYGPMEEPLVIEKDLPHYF
Sequence of Glutathione peroxidase 1 (Homo sapiens) (P07203 whole entry, looked up): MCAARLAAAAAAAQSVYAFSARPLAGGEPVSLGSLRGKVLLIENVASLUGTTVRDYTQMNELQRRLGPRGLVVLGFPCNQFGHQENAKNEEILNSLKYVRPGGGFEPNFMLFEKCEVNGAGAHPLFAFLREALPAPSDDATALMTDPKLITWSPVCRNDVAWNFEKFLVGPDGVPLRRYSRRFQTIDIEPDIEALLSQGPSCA

C=CCc1ccc(O[C@@H]2O[C@H](CO)[C@@H](O)[C@H](O)[C@H]2O)c(OC)c1
inactive: Potency [1] | Potency [2] | Potency [3] | Potency [5]
active: Potency [4] 7.36 µM

CC(=O)OC1C(O)C(C)=C(CCC(C)CC(=O)O)C2(C)CCCC(C)(C)C12 (centres undefined)
inactive: Potency [1] | Potency [2] | Potency [3] | Potency [4] | Potency [5]

CC1CC(=O)C2=C(O1)OC1(C)CCC3C(C)(C)C=CC(=O)C3(C)C1C2 (centres undefined)
active: Potency [4] 7.36 µM
inactive: Potency [1] | Potency [2] | Potency [3] | Potency [5]

CC1CC(O)C2(C)C(C(=O)O)=CCCC2C1(C)CCc1ccoc1 (centres undefined)
inactive: Potency [1] | Potency [2] | Potency [3] | Potency [4] | Potency [5]

CC(=O)N[C@H]1[C@H](O[C@H]2CC[C@@]3(C)C(CC[C@]4(C)C3CC=C3C5CC(C)(C)CC[C@]5(C(=O)O)[C@H](O[C@@H]5O[C@H](CO)[C@@H](O)[C@H](O)[C@H]5O)C[C@]34C)C2(C)C)O[C@H](CO[C@@H]2OC[C@H](O)[C@H](O)[C@H]2O[C@@H]2OC[C@@H](O)[C@H](O)[C@H]2O)[C@@H](O)[C@@H]1O (some centres undefined)
inactive: Potency [1] | Potency [2] | activity change, negative = inhibition [3] 2.58% [at 11.6 µM] | activity change, negative = thiol reactive [4] -21.6% [at 11.5 µM] | activity, negative = inhibition [5] -3.44% [at 11.6 µM]

C=C1CC/C=C(/CO)C(=O)C[C@@H]2[C@@H]1CC2(C)C
inactive: Potency [1] | Potency [2] | Potency [3] | Potency [4] | Potency [5]

C[C@@H]1O[C@@H](O[C@@H]2[C@@H](O)[C@H](O[C@@H]3[C@@H](O)[C@@H](O)[C@H](O[C@H]4[C@H](OC(=O)[C@]56CCC(C)(C)C[C@H]5C5=CCC7[C@@]8(C)C[C@H](O)[C@H](O[C@@H]9O[C@H](C(=O)O)[C@@H](O)[C@H](O)[C@H]9O)[C@@](C)(CO)C8[C@H](O)C[C@@]7(C)[C@]5(C)CC6)OC[C@H](O)[C@@H]4O)O[C@H]3C)OC[C@H]2O)[C@H](O)[C@H](O)[C@H]1O (some centres undefined)
inactive: outcome [1] inactive [at 9.52 µM] | activity change, negative = inhibition [2] -2.98% [at 9.73 µM] | outcome [3] inactive [at 11.6 µM] | activity change, negative = thiol reactive [4] 319% [at 11.5 µM] | activity, negative = inhibition [5] 0.798% [at 11.6 µM]

C[C@@H](OC(=O)/C=C/c1ccc(O)cc1)C1=C[C@]2(C=C[C@@H]3C(C(=O)O)=CO[C@@H](O[C@@H]4O[C@H](CO[C@@H]5O[C@H](CO)[C@@H](O)[C@H](O)[C@H]5O)[C@@H](O)[C@H](O)[C@H]4O)[C@@H]32)OC1=O
active: Potency [4] 3.98 µM
inactive: Potency [1] | Potency [2] | Potency [3] | Potency [5]

CNC(=O)O[C@H]1COc2ccc(N3CCN(C4COC4)CC3)cc2[C@@H]1NC(=O)c1ccc(F)cc1
inactive: Potency [1] | Potency [2] | Potency [3] | Potency [4] | Potency [5]

CC1(C)CC[C@]2(C(=O)O[C@@H]3O[C@H](CO)[C@@H](O)[C@H](O)[C@H]3O)CC[C@]3(C)C(=CCC4[C@@]5(C)C[C@@H](O)[C@H](O)[C@@](C)(CO)C5CC[C@]43C)C2C1 (some centres undefined)
inactive: Potency [1] | Potency [2] | Potency [3] | Potency [4] | Potency [5]

COC(=O)[C@@]1(C)CC[C@]2(C(=O)O[C@@H]3O[C@H](CO)[C@@H](O)[C@H](O)[C@H]3O)CC[C@]3(C)C(=CCC4[C@@]5(C)CC[C@H](O[C@@H]6O[C@H](C(=O)O)[C@@H](O)[C@H](O)[C@H]6O)C(C)(C)C5CC[C@]43C)[C@@H]2C1 (some centres undefined)
inactive: Potency [1] | Potency [2] | activity change, negative = inhibition [3] -8.19% [at 11.6 µM] | activity change, negative = thiol reactive [4] 77.9% [at 11.5 µM] | activity, negative = inhibition [5] -2.3% [at 11.6 µM]

COc1cc2c(Nc3ccc(Cl)c(Cl)c3F)ncnc2cc1OCC1C[C@@H]2CN(C)C[C@@H]2C1 (some centres undefined)
inactive: Potency [1] | Potency [2] | Potency [3] | Potency [4] | Potency [5]

CC(=O)c1c(O)cc2cccc3c2c1CC(C)(O)O3 (centres undefined)
active: Potency [4] 5.32 µM
inactive: Potency [1] | Potency [2] | Potency [3] | Potency [5]

CC(C)=CC/C=C(/C)[C@H]1CC[C@]2(C)[C@@H]1[C@H](O)CC1[C@@]3(C)CC[C@H](O)C(C)(C)[C@@H]3[C@@H](O[C@@H]3O[C@H](CO)[C@@H](O)[C@H](O)[C@H]3O[C@@H]3O[C@@H](C)[C@H](O)[C@@H](O)[C@H]3O)C[C@]12C (some centres undefined)
inactive: Potency [1] | Potency [2] | Potency [3] | Potency [4] | Potency [5]

O=C(OCc1cccc(O)c1O[C@@H]1O[C@H](CO)[C@@H](O)[C@H](O)[C@H]1O)C1(O)C(=O)C2C=CC1C1C=CC(=O)C(O)(C(=O)OCc3cccc(O)c3O[C@@H]3O[C@H](CO)[C@@H](O)[C@H](O)[C@H]3O)C21 (some centres undefined)
inactive: Potency [1] | Potency [2] | outcome [3] inactive [at 11.6 µM] | activity change, negative = thiol reactive [4] 11.6% [at 11.5 µM] | activity, negative = inhibition [5] 1.93% [at 11.6 µM]

CC(C)[C@H]1CCC(CO)=C[C@@H]1/C=C(\CO)C(=O)O
inactive: Potency [1] | Potency [2] | Potency [3] | Potency [4] | Potency [5]

C=CC(C)(CC/C=C(\C)CC/C=C(\C)CC(O)/C=C(\C)C(=O)O)O[C@@H]1O[C@H](CO)[C@@H](O)[C@H](O)[C@H]1O[C@@H]1O[C@H](CO)[C@@H](O)[C@H](O)[C@H]1O (some centres undefined)
inactive: Potency [1] | Potency [2] | Potency [3] | Potency [4] | Potency [5]

CC(C(=O)O)C1CCC2(C)C3C(=O)C=C4C(CCC(=O)C4(C)C)C3(C)CCC12C (centres undefined)
inactive: Potency [1] | Potency [2] | Potency [3] | Potency [4] | Potency [5]

O=C(c1ccc(F)cc1)C1CCN(CCn2c(=O)nc3n(c2=O)CCCC3)CC1
inactive: Potency [1] | Potency [2] | Potency [3] | Potency [4] | Potency [5]

C=C1CC2C3(C)C(O)CC(=O)C(C)(C)C3C(OC(C)=O)C(OC(C)=O)C2(C)C2C(=O)OC(C)(C(=O)OC)C(=O)C12C (centres undefined)
inactive: Potency [1] | Potency [2] | Potency [3] | Potency [4] | Potency [5]

CC(O)C(O)/C=C/C=C/C(=O)O[C@@H]1C=C2COC(=O)[C@]2(O)[C@@]2(C)CCCC(C)(C)C12 (some centres undefined)
inactive: Potency [1] | Potency [2] | Potency [3] | Potency [4] | Potency [5]

CC(C)C(C(=O)N1CCCC1C(=O)O)N(C)C(=O)C(O)Cc1ccccc1 (centres undefined) (H-[PhLac]-[NMeV]-Pro-OH; configuration not given here)
inactive: Potency [1] | Potency [2] | Potency [3] | Potency [4] | Potency [5] | Potency [6]

CC1CCC2C(C)(C)C(O)CCC2(C)C12Cc1c(O)cc3c(c1O2)C(N)=NC3 (centres undefined)
inactive: Potency [1] | Potency [2] | Potency [3] | Potency [4] | Potency [5] | Potency [6]

CCCC1=CC2=C(CO1)C(=O)C(C)(OC(=O)c1c(C)cc(OC)cc1O)C(O)C2 (centres undefined)
inactive: Potency [1] | Potency [2] | Potency [3] | Potency [4] | Potency [5] | Potency [6]

C[C@@H]1O[C@@H](O[C@H]2[C@H](OC(=O)[C@]34CCC(C)(C)C[C@H]3C3=CCC5[C@@]6(C)C[C@H](O)[C@H](O[C@@H]7O[C@H](CO)[C@@H](O[C@@H]8O[C@H](CO)[C@@H](O)[C@H](O)[C@H]8O)[C@H](O)[C@H]7O)[C@@](C)(CO)C6[C@H](O)C[C@@]5(C)[C@]3(C)C[C@H]4O)OC[C@H](O)[C@@H]2O)[C@H](O)[C@H](O)[C@H]1O[C@@H]1OC[C@@H](O)[C@H](O[C@@H]2OC[C@](O)(CO)[C@H]2O)[C@H]1O (some centres undefined)
inactive: activity, negative = inhibition [1] -19.6% [at 9.52 µM] | activity change, negative = inhibition [2] -11% [at 9.73 µM] | activity change, negative = inhibition [3] -27.8% [at 11.6 µM] | activity change, negative = thiol reactive [4] -12.6% [at 11.5 µM] | activity, negative = inhibition [5] 2.77% [at 11.6 µM]

CC1(C)CC2C3=CCC4C5(C)CCC(OC6OC(C(=O)O)C(O)C(O)C6OC6OC(CO)C(O)C(O)C6OC6OC(CO)C(O)C(O)C6O)C(C)(CO)C5CCC4(C)C3(C)CCC2(C)C(OC2OCC(O)C(OC3OC(CO)C(O)C(O)C3O)C2O)C1O (centres undefined)
inactive: activity, negative = inhibition [1] -11.2% [at 9.52 µM] | activity change, negative = inhibition [2] -2.61% [at 9.73 µM] | activity change, negative = inhibition [3] -3.45% [at 11.6 µM] | activity change, negative = thiol reactive [4] 89.2% [at 11.5 µM] | activity, negative = inhibition [5] 2.9% [at 11.6 µM] | redox activity (% of DA3003) [6] 10.1% [at 11.5 µM]

CC1CCC2C(C(=O)O)=CC3CC(C)(C)CC132 (centres undefined)
active: Potency [4] 23.8 µM
inactive: Potency [1] | Potency [2] | Potency [3] | Potency [5]
